Results as given in PubChem BioAssay (NCI).
Compounds without any hit were thinned out: in the full panel of roughly 83,000, 20% have a hit.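 Step 1: grow cells in 96-well plates. Step 2: add test compound at a single concentration. Step 3: incubate 48 h. Step 4: record percent growth.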 Values without a mark were called inactive. The source made the active and inactive calls. Rule for the calls: active = growth percent below 10; inactive = the rest.

Tests used:
Assay in all cases: NCI-60 one-dose screen, 48 h (100 = growth as untreated, 0 = no growth, -100 = all killed)
[1] = system: SR leukemia; details: 10 µM unless noted
[2] = system: RPMI-8226 leukemia; details: 10 µM
[3] = system: OVCAR-8 ovarian; details: 10 µM unless noted
[4] = system: OVCAR-5 ovarian; details: 10 µM unless noted
[5] = system: OVCAR-4 ovarian; details: 10 µM unless noted
[6] = system: SK-OV-3 ovarian; details: 10 µM
[7] = system: IGROV1 ovarian; details: 10 µM unless noted
[8] = system: OVCAR-3 ovarian; details: 10 µM unless noted
[9] = system: HS 578T breast; details: 10 µM unless noted
[10] = system: NCI/ADR-RES ovarian; details: 10 µM unless noted
[11] = system: T-47D breast; details: 10 µM
[12] = system: BT-549 breast; details: 10 µM unless noted
[13] = system: MDA-MB-435 melanoma; details: 10 µM unless noted
[14] = system: SW-620 colon; details: 10 µM unless noted
[15] = system: MCF7 breast; details: 10 µM unless noted
[16] = system: HCT-116 colon; details: 10 µM unless noted
[17] = system: HCC-2998 colon; details: 10 µM unless noted
[18] = system: KM12 colon; details: 10 µM unless noted

Structure (SMILES)	growth [1]	growth [2]	growth [3]	growth [4]	growth [5]	growth [6]	growth [7]	growth [8]	growth [9]	growth [10]	growth [11]	growth [12]	growth [13]	growth [14]	growth [15]	growth [16]	growth [17]	growth [18]
CCN(C(=O)c1ccc2c3c(cccc13)C=C2)c1ccccc1	83.4%	96.7%	91.2%	90.5%	106%	96%	102%	112%	120%	93.2%	96%	107%	90.9%	111%	109%	97.8%	123%	118%
COc1cc(/C=C2\C(=O)N(c3c(Cl)cccc3Cl)c3ccccc32)cc(OC)c1O	3.84% (active)	12.5%	33.1%	89.8%	53.6%	53.7%	6.56% (active)	46%	39.8%	38.7%	51.8%	33.4%	35.2%	31.4%	25.3%	15.7%	44.6%	28.4%
Brc1ccccc1Nc1ccc2nnc(-c3ccncc3)n2n1	61.7%	91.1%	100%	101%	104%	102%	93.6%	103%	109%	99.8%	80.6%	107%	105%	102%	84.9%	94.9%	113%	94.1%
COc1ccc(Nc2nc(NCCNc3ccnc4cc(Cl)ccc34)nc(N3CCOCC3)n2)cc1	7.72% (active)	45.9%	71.4%	130%	81.3%	100%	72.8%	73.4%	66.3%	76.2%	110%	83.7%	11.1%	27.2%	56.2%	41.8%	0.682% (active)	51.5%
O=C(CCCCCCC(=O)Nc1ccc2c(c1)/C(=C/c1ccc[nH]1)C(=O)N2)NO	4.1% (active)	-19.5% (active)	11.2%	0.698% (active)	23.7%	12.2%	-4.96% (active)	-57.8% (active)	9.71% (active)	35.7%	-0.107% (active)	29.7%	-1.97% (active)	-27% (active)	17.2%	-36.8% (active)	3.74% (active)	
COc1ccc(C(=O)C2=CC(=O)C(=O)C2)cc1OC	94.3%	98.7%	113%	98.2%	109%	104%	99.3%	108%	110%	99.5%	99.7%	93.8%	106%	107%	95.9%	103%	108%	106%
O=c1nc(NO)[nH]c(=O)n1Cc1ccc(F)cc1	103%	105%	109%	104%	91.5%	105%	97.3%	112%	112%	107%	97%	102%	103%	101%	94.3%	102%	114%	109%
COc1cc(C(=O)/C=C/c2c(-c3cccs3)nc3sccn23)cc(OC)c1OC	10.3%	-0.804% (active)	0.926% (active)	0.426% (active)	-2.2% (active)	-2.52% (active)	5.57% (active)	-19.1% (active)	-9.28% (active)	-29.7% (active)	-1.93% (active)	5.79% (active)	2.16% (active)	8.66% (active)	11%	-14.3% (active)	-11.9% (active)	-27.2% (active)
N#C[S-].[Au+].c1ccc(CN2[CH-]N(Cc3ccccc3)C(c3ccccc3)=C2c2ccccc2)cc1	-8.44% (active)																	
COc1ccc(CSc2nc3cc(OC)c(OC)cc3c(=O)n2-c2ccc(Cl)cc2)cc1	102%	90.8%	98.7%	94.2%	103%	105%	104%	103%	97.1%	101%	95.4%	100%	98%	99.2%	101%	98.4%	108%	102%
COc1cc(C(F)(F)F)ccc1-c1cc(-c2ccc(F)cc2)n[nH]1	107%	67.5%	84.7%	88.7%	71.2%	104%	80.6%	91.9%	96.3%	91.5%	62.7%	106%	96%	98.3%	50.4%	82.2%	108%	
C[C@@H](Oc1cc(-c2cnn(C3CC4(CCCNC4)C3)c2)cnc1N)c1c(Cl)ccc(F)c1Cl (stereo partly drawn)	-3.47% (active)	-0.0926% (active)	43.4%	34.3%	37.2%	78%	48.9%	52%	30.5%	46.1%	20.4%	73.4%	12.6%	-4.07% (active)	-14.5% (active)	-11.8% (active)	15.3%	
O=C1/C(=C/c2ccc(Oc3ccccc3)cc2)N=C(c2ccccc2)N1CCc1cccs1	81%	69.7%	88.6%	109%	78%	106%	71.5%	106%	58.7%	83.9%	83.9%	74.9%	89.7%	80.1%	81.8%	57.1%	96.6%	
Cc1nc2cc(Nc3nc(Nc4ccc(F)cc4)nc(N4CCN(C)CC4)n3)ccc2n1Cc1ccccc1	-21.6% (active)	-40.2% (active)	11.6%	42.9%	-7.19% (active)	68.7%	24.6%	-35.6% (active)	-19.4% (active)	43.1%	-10.7% (active)	-49.9% (active)	0.19% (active)	15.6%	17.9%	-16.3% (active)	-14.8% (active)	17%
COc1cccc(-c2ccc3c(c2)C2CCN(Cc4ccccc4)C3C2)c1 (stereo not drawn)	18.4%	59.4%	85%	84.4%	86.5%	71.1%	59.9%	72.2%	90%	68.8%	76.3%	64.2%	9.08% (active)	53.6%	60.1%	58.4%	83.5%	56.7%
CC1(C)N=C(N)N=C(N)N1c1cccc(OCCOc2cccc([N+](=O)[O-])c2)c1	15.9%	52.4%	105%	32%	81.3%	70%	29.7%	45.3%	82%	107%	83.1%	37.8%	17.8%	48.6%	29%	10.9%	47.6%	
CC(=O)OCC1O[C@@H]([S-])C(OC(C)=O)[C@H](OC(C)=O)[C@@H]1OC(C)=O.[Au+].c1ccc(CN2[CH-]N(Cc3ccccc3)C(c3ccccc3)=C2c2ccccc2)cc1	-29.1% (active)																	
Cc1cc(O)cc2c1[C@H]1CC[C@]3(C)[C@@H](O)CC[C@H]3[C@@H]1C=C2	40.3%	80.8%	95.3%	114%	110%	115%	74.4%	108%	86.5%	53.2%	96.5%	100%	7.81% (active)	72%	109%	86.6%	48.4%	102%
O=C1C(Br)=C(c2ccccc2)C(=O)C(Br)=C1c1ccccc1	71.1%	99.2%	91.9%	96.7%	90%	95.4%	105%	110%	97.2%	103%	73.4%	97.7%	91.4%	94.2%	92.6%	90.3%	98.2%	102%
